Records with an inconclusive call do not appear. Active and inactive are the calls of the source. Calls follow the shape of the dose curve; as a rule, active = well fitted curve in the direction sought with a large enough effect; inconclusive = small, poorly fitted or top-dose-only effect, or another doubt; inactive = no such curve, though single readings can be large; an effect the other way counts as inactive or inconclusive.
Legend:
[1] = target: Tyrosyl-DNA phosphodiesterase 1 (Homo sapiens) (UniProt Q9NUW8); test: Confirmation Assay for Inhibitors of Tyrosyl-DNA Phosphodiesterase (TDP1) (AID 489007); settings: recombinant human TDP1 enzymatic activity, dose-response; also: potency is read from the fitted curve at half-maximal effect; nearly all actives have a fitted effect of over 40% in size
Chain of Tyrosyl-DNA phosphodiesterase 1 (Homo sapiens) (Q9NUW8 whole entry, looked up): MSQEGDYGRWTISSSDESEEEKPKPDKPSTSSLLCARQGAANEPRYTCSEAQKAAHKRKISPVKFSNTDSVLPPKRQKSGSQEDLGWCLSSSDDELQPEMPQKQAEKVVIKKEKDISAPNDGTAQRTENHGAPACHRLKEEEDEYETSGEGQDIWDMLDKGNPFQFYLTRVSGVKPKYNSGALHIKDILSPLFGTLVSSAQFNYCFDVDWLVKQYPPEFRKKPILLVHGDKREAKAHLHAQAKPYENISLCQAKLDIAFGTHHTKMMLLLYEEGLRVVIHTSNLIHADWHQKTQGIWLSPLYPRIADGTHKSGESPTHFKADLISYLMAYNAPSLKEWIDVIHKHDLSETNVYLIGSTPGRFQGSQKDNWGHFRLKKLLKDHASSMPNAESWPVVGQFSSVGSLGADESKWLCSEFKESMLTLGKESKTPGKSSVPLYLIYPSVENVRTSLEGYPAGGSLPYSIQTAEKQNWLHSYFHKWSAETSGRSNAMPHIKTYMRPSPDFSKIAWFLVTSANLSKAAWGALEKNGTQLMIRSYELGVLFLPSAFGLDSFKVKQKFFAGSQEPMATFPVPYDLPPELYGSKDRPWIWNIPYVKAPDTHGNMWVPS
Procedure, shortened: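 Loss of AlphaScreen signal reports Tdp1 cleavage of a dual-labelled DNA substrate. Conditions: 1 nM E. coli-derived enzyme, 15 nM substrate, 15 min compound preincubation, 5 min reaction, 10 min bead incubation, all at room temperature.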

[2] = target: Rap guanine nucleotide exchange factor 3 (Homo sapiens) (UniProt O95398); test: Confirmatory qHTS for agonist of cAMP-regulated guanine nucleotide exchange factor 3 (EPAC1) (AID 1645881);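 also: EPAC1 catalysed release of BODIPY-GDP from Rap1B seen as fluorescence loss; nearly all actives have a fitted effect of over 75% in size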
Chain of Rap guanine nucleotide exchange factor 3 (Homo sapiens) (O95398 whole entry, looked up): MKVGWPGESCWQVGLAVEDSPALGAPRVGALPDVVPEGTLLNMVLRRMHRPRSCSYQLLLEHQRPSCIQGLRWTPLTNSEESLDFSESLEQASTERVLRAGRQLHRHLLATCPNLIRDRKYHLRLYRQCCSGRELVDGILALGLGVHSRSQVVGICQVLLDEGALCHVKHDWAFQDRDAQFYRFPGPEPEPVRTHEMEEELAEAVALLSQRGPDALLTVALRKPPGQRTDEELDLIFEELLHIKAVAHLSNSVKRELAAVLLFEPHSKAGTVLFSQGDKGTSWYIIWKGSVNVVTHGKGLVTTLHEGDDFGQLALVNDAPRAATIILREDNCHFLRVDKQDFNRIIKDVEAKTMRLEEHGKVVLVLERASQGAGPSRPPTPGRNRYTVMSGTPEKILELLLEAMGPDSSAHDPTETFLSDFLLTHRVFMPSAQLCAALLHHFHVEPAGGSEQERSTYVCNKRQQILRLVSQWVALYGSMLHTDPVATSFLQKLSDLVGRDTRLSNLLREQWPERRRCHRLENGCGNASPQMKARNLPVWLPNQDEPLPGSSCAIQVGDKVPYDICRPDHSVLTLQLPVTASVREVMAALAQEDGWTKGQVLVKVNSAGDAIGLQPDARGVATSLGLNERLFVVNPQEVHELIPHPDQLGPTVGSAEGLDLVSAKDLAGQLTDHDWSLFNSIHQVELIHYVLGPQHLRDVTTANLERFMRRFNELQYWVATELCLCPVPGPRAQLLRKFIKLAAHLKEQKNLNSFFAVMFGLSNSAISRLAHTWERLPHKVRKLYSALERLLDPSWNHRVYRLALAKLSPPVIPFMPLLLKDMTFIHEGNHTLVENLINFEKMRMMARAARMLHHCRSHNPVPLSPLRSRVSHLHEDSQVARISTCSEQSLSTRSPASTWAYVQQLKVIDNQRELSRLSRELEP

[3] = target: Rap guanine nucleotide exchange factor 4 (Homo sapiens) (UniProt Q8WZA2); test: Confirmatory qHTS for agonist of cAMP-regulated guanine nucleotide exchange factor 4 (EPAC2) (AID 1645884);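 also: nucleotide exchange releases bodipy-GDP from Rap1 and this lowers its fluorescence; nearly all actives have a fitted effect of over 65% in size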
Chain of Rap guanine nucleotide exchange factor 4 (Homo sapiens) (Q8WZA2 whole entry, looked up): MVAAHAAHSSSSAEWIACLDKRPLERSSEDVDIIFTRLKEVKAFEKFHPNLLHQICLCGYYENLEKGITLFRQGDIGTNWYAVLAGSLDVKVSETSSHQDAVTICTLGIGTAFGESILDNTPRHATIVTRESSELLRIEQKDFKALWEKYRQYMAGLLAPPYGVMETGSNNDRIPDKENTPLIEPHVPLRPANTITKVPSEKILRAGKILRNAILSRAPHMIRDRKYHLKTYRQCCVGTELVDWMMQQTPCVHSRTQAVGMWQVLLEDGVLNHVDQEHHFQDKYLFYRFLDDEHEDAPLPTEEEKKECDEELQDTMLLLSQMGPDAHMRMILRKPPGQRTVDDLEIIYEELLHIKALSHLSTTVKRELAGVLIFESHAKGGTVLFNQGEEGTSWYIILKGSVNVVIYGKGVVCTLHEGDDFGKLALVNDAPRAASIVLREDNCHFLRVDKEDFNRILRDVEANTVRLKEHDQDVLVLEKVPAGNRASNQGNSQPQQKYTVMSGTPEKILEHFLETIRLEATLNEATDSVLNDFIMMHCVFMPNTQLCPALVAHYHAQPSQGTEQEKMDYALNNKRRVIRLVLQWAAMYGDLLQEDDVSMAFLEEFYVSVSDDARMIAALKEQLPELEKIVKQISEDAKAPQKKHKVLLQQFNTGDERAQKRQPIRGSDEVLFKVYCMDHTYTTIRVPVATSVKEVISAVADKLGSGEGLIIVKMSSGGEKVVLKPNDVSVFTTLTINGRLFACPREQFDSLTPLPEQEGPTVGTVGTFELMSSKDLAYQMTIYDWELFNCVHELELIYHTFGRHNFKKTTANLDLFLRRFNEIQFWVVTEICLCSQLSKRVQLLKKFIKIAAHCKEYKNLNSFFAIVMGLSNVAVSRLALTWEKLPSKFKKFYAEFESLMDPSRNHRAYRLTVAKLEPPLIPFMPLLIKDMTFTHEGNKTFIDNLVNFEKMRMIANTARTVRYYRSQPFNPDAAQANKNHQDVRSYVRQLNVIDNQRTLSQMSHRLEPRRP

[4] = target: Rap guanine nucleotide exchange factor 4 (Homo sapiens) (UniProt Q8WZA2); test: Confirmatory qHTS for antagonist of cAMP-regulated guanine nucleotide exchange factor 4 (EPAC2) (AID 1645885); also: nearly all actives have a fitted effect of over 25% in size
[5] = target: Rap guanine nucleotide exchange factor 3 (Homo sapiens) (UniProt O95398); test: Counterscreen qHTS for antagonist of cAMP-regulated guanine nucleotide exchange factor 3 (EPAC1) (AID 1645888);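 also: fluorescence loss as bound BODIPY-GDP is released from Rap1B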
Procedure, shortened: (§1)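 Rap1B–BODIPY-GDP (250 nM) with 50 uM GDP; compounds pin-transferred to 9.74 nM–152 uM final (activator) or from 7.32 nM upwards (inhibitor). Fluorescence Ex/Em 480/540 nm read at 5 and 30 min, then after adding cAMP or buffer, at room temperature.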

[6] = target: Rap guanine nucleotide exchange factor 3 (Homo sapiens) (UniProt O95398); test: Counterscreen qHTS for agonist of cAMP-regulated guanine nucleotide exchange factor 3 (EPAC1) (AID 1645889); also: nearly all actives have a fitted effect of over 40% in size
Procedure, shortened: as §1

Measured: Potency

NC(=O)c1ccc(N=Cc2c(O)n(Cc3ccco3)c(=O)[nH]c2=O)cc1
active: [1] 14.1 µM
inactive: all other assays above

O=C(c1cc(-c2ccc(Cl)cc2)n(-c2ccc(Cl)cc2Cl)n1)N1CCOCC1
inactive: [2] | [4] | [5] | [6]

c1ccc(C(c2ccccc2)c2cccnc2)cc1
inactive: [2] | [5] | [6]
